In PubChem BioAssay AID1347417 (National Center for Advancing Translational Sciences (NCATS), 2020):
Screen size: about 120,000 compounds; about 5,300 (4.4%) were called active. Entries that show only a call come without a potency. Inconclusive results (about 22%) are left out. Calls follow the shape of the dose curve; as a rule, active = well fitted inhibition curve with a large enough effect; inconclusive = small, poorly fitted or top-dose-only effect; inactive = no such curve, though single readings can be large or run the other way. For the sample, actives were picked, then their nearest neighbours and some compounds at random.

Experiment: qHTS Primary assay for Inhibitors of Plasmodium falciparum Dd2 growth in vitro; also: nearly all actives have a fitted effect of over 65% in size
Conditions: P. falciparum Dd2 growth, SYBR Green, 72 h; series mostly up to 28.9 µM
In short: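 Readout: SYBR Green fluorescence, 485 nm excitation, 535 nm emission, after ~16 h lysis at 37C. Before that, Dd2-infected red cells (2.5% hematocrit) grew 72 h with compound, 29 uM top final concentration.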
Potency is read from the fitted curve at half-maximal effect.

| SMILES | Potency | outcome | activity, negative = inhibition |
| --- | --- | --- | --- |
| CCC(CC)c1cc([C@H]2CN3CC[C@H]2C[C@@H]3CNC(=O)NCc2ccccc2)nc(-c2ccncc2)n1 | 631 nM (active) | – | – |
| O=C1CC(c2ccccc2)N(C(=O)C2CC2)CCCN(C(=O)Cc2cccc(F)c2)CCN1 (stereo not drawn) | inactive | – | – |
| N#Cc1ccc(C(=O)Nc2ccc3n(c2=O)C[C@H]2C[C@@H]3CN(C(=O)NC3CCCCC3)C2)cc1 | inactive | – | – |
| CSc1oc(-c2cccs2)nc1S(=O)(=O)c1ccc(Br)cc1 | inactive | – | – |
| O=C1CO[C@H]2CN(C3CCC3)C[C@H]2N1Cc1ccc(OC(F)(F)F)cc1 | 10000 nM (active) | – | – |
| Cc1noc(C)c1C(=O)N1CC(N(Cc2cccnc2)CC(C)C)C1 | inactive | – | – |
| COC[C@@H]1CN(Cc2ccc(F)c(OC)c2)C[C@H]1C(=O)N(C)C | inactive | – | – |
| O=C(c1ccsc1)N1CCCn2cc(-c3ccc4c(c3)OCO4)nc21 | inactive | – | – |
| COc1cc(-c2ccnc3nc(C4CC4)nn23)cc(OC)c1OC | inactive | – | – |
| O=C(Cn1nc2c(cc1=O)CCCCC2)Nc1nc(-c2ccncc2)cs1 | inactive | – | – |
| Cc1ccc(NC(=O)Cn2c(-c3ccc(Cl)cc3)nc(C)c(CCO)c2=O)cc1C | inactive | – | – |
| COc1cc(C(=O)Nc2ccc(OCc3cc(=O)n4cc(C)sc4n3)cc2)cc(OC)c1OC | inactive | – | – |
| CCCn1c2ccccc2c2cnn(CC(=O)N(CC)c3cc(C)ccc3C)c(=O)c21 | inactive | – | – |
| CCCCN1C(=O)c2ccccc2C(C(=O)NCCCOC)C12CCCCC2 (stereo not drawn) | inactive | – | – |
| Cc1ccc(-c2cc(N3CCCN(C(=O)COc4ccccc4)CC3)n[nH]2)cc1C | inactive | – | – |
| COc1nccnc1NC1CCN(C(=O)CCc2c(C)noc2C)CC1 | – | – | 30.5% [at 5.79 µM] (inactive) |
| Cc1oc(-c2cccs2)nc1CN1CCOC(Cc2ccccc2)C1 (stereo not drawn) | inactive | – | – |
| CNC(=O)N1CCCN(S(C)(=O)=O)C(c2ccccc2)CC(=O)NCC1 (stereo not drawn) | inactive | – | – |
| COc1cccc(NC(=O)CN2C(=O)c3ccccc3Sc3ncccc32)c1 | inactive | – | – |
| CCN1C(=O)CCN(C(=O)N(C)C)CC12CCOCC2 | inactive | – | – |
| CC(C)C[C@@H]1N[C@H](C(=O)NC(C)C)Cc2c[nH]c3cccc1c23 | inactive | – | – |
| O=C(C1CC1)N1CCc2cc(Br)cc(S(=O)(=O)N3CCN(c4ccccc4F)CC3)c21 | inactive | – | – |
| O=C(c1ccncc1)N1CCC(C2CCN(Cc3cccc(F)c3F)CC2)C1 (stereo not drawn) | inactive | – | – |
| N#Cc1cccc(CN2C[C@H](O)C[C@H]2c2nc(-c3ccccn3)no2)c1 | inactive | – | – |
| Cc1ccc(CN2CCc3nc(C)nc(-c4ccc(O)cc4)c3C2)cc1 | inactive | – | – |

| SMILES | Potency | outcome | activity, negative = inhibition |
| --- | --- | --- | --- |
| CCOc1ccc(CCNC(=O)c2ccc3c(c2)sc2nc(-c4ccc(F)cc4)cn23)cc1OCC | 5620 nM (active) | – | – |
| CC(C)CN1C(=O)c2ccccc2C(C(=O)NCc2ccccn2)C12CCCC2 (stereo not drawn) | inactive | – | – |
| O=C(CN1C(=O)COc2ccc(C(=O)COc3ccc(Cl)cc3F)cc21)NCCc1ccccc1 | inactive | – | – |
| c1ccc2c(c1)CNC1(CCN(Cc3cccc4ccccc34)CC1)CO2 | 2000 nM (active) | – | – |
| O=C(NC[C@H]1C[C@@H]2CCN1C[C@@H]2CN1CCN(c2ncccn2)CC1)c1ccc(C(F)(F)F)cc1 | inactive | – | – |
| Cc1cc(C(=O)NCC2Cn3cccc3C(=O)N2C)nn1C (stereo not drawn) | inactive | – | – |
| COc1ccc(-c2cn3c(n2)sc2cc(C(=O)Nc4ccc(F)cc4)ccc23)cc1 | inactive | – | – |
| CCC(CC)c1cc([C@H]2CN3CC[C@H]2C[C@@H]3CNS(=O)(=O)Cc2ccccc2)nc(-c2ccncc2)n1 | inactive | – | – |
| O=C(N1CCCC1)N1CCCC(c2nnc3n2CCNC3)C1 (stereo not drawn) | inactive | – | – |
| O=C(NCc1cccnc1)C1CCN(c2nc(-c3ccccc3)nc3c2CCC3)CC1 | inactive | – | – |
| CCOc1ccc(C(=O)N2CCN(CCc3ccccn3)CC2)cc1 | 2820 nM (active) | – | – |
| CCN1CCCC1CNC(=O)CCC1CCN(Cc2ccc(Cl)o2)CC1 (stereo not drawn) | inactive | – | – |
| COc1cccc(OCc2nnc(C(=O)N3CCC[C@@H]3c3cccc(F)c3)n2-c2ccccc2)c1 | inactive | – | – |
| C[S+](=O)([O-])N1CC2ON=C(C(=O)N3CCCC3)C2C1 (stereo not drawn) | inactive | – | – |
| FC(F)(F)CN1C2CCC1CN(c1cncc(Cl)n1)C2 | inactive | – | – |
| CC(C)c1nc2nccc(-c3ccc4c(c3)OCCCO4)n2n1 | inactive | – | – |
| CC(C)N1CC[C@@H]2[C@H]1C(=O)NC[C@H](CCC(=O)NCc1ccccc1)N2C | inactive | – | – |
| O=C(C1CCCC1)N1CC2(CCCN(C3CCCCC3)C2)Cc2ccccc21 (stereo not drawn) | 7940 nM (active) | – | – |
| O=C(Cn1ccn2nc(-c3ccc(F)cc3)c(CO)c2c1=O)NCCC1=CCCCC1 | inactive | – | – |
| CCOC(=O)c1ccc(N2C(=O)c3n[nH]c(C)c3C2c2ccc(O)c(OC)c2)cc1 (stereo not drawn) | inactive | – | – |
| CC(C)c1nc(C2Cc3ccccc3N2S(=O)(=O)c2cn(C)cn2)no1 (stereo not drawn) | inactive | – | – |
| Cc1ccc(CN2COc3cc(C)c4c(oc(=O)c5ccccc54)c3C2)cc1 | 1120 nM (active) | – | – |
| Cc1cccc(C(=O)N2CCC(Oc3ccc(-c4noc(C(C)C)n4)cc3)C2)c1 (stereo not drawn) | – | – | 27.3% [at 5.79 µM] (inactive) |
| CCC(=O)Nc1ccc2nnc(-c3ccc(C(=O)Nc4ccc(OC)cc4)cc3)n2c1 | 708 nM (active) | – | – |
| CC(C)c1ccc(NC(=O)Cn2c3ncccc3c(=O)n2-c2ccccc2)cc1 | inactive | – | – |

| SMILES | Potency | outcome | activity, negative = inhibition |
| --- | --- | --- | --- |
| C=C[C@H]1CN2CC[C@H]1C[C@@H]2CNCc1ccc(C(F)(F)F)cc1 | 2240 nM (active) | – | – |
| CCN1C(=O)CCN(C(=O)c2cnn(C)c2)CC12CCOCC2 | inactive | – | – |
| CN(C)C[C@@H]1CN(S(C)(=O)=O)C[C@H]1NC(=O)c1ccc2ncccc2c1 | inactive | – | – |
| O=C1CSC2(CCN(S(=O)(=O)c3ccc(F)cc3)CC2)N1Cc1ccco1 | inactive | – | – |
| CCN1CCN(CCCNC(=O)c2ccc3c(c2)sc2nc(-c4ccc(OC)cc4)cn23)CC1 | 3160 nM (active) | – | – |
| COc1ccc(-c2cn3c(n2)sc2cc(C(=O)Nc4ccccc4F)ccc23)cc1 | inactive | – | – |
| CCc1cc2c(-c3ccccc3)cc(=O)oc2c2c1OCN(Cc1ccc(C)cc1)C2 | 2240 nM (active) | – | – |
| O=C(CCc1cccnc1)N1CCc2c(n(CCOc3ccccc3)n(-c3ccccc3)c2=O)C1 | inactive | – | – |
| CN1Cc2c(cc(N3CCOCC3)nc2-c2cccc(F)c2)C1=O | inactive | – | – |
| C[C@@]1(O)CCN(Cc2cc(=O)n3[nH]cnc3n2)C[C@@H]1O | inactive | – | – |
| CCN(CC)CCCNC(=O)c1cn(C)c2ccc(S(=O)(=O)N(C)C3CCCCC3)cc2c1=O | inactive | – | – |
| CC(=O)N1Cc2ccccc2CC2(CCN(Cc3ccc(O)cc3)CC2)C1 | inactive | – | – |
| COc1ccc(N2CCN(C(=O)c3c(C)oc4nc(C)nc(N5CCCC5)c34)CC2)cc1 | inactive | – | – |
| CC(C)c1nc(-c2ccc(OC3CCN(C(=O)CCc4nc5ccccc5[nH]4)C3)cc2)no1 (stereo not drawn) | 1260 nM (active) | – | – |
| COc1ccc(-c2cc(N3CCC(NC(=O)c4ccoc4)CC3)n[nH]2)cc1 | 794 nM (active) | – | – |
| CCN(CCCNC(=O)Cn1ncc2c3ccccc3n(C)c2c1=O)Cc1ccccc1 | inactive | – | – |
| CCc1nc2c(=O)n(CC(=O)NCc3ccc(Cl)cc3)nc(C)c2s1 | inactive | – | – |
| COC1C(=O)N(CC2CC2)C12CCN(C(=O)NC1CCCCC1)CC2 (stereo not drawn) | inactive | – | – |
| CN(CC1CCOC1)C(=O)Nc1ccc(Cl)cc1 (stereo not drawn) | – | inactive [at 5.79 µM] | – |
| CCNC(=O)N1CCCC1c1noc(CCC(=O)NCCc2nc3ccccc3[nH]2)n1 (stereo not drawn) | inactive | – | – |
| COc1cccc(CN2CCc3nc(SCC(=O)Nc4ccccc4)[nH]c(=O)c3C2)c1 | inactive | – | – |
| CCCCN1C(=O)c2[nH]nc(-c3ccccc3O)c2C1c1cccc(OCc2ccccc2)c1 (stereo not drawn) | 3160 nM (active) | – | – |
| COc1cc(CNCc2ccc(C)c(F)c2F)ccc1OCC(O)CN1CCC(O)CC1 (stereo not drawn) | inactive | – | – |
| O=[S+]1([O-])NCC2(CCCN(Cc3ccncc3)C2)Oc2ncccc21 (stereo not drawn) | inactive | – | – |
| CCc1ccc(C(=O)N2CCC(c3n[nH]c(=O)n3Cc3ccc(OC)cc3)CC2)cc1 | inactive | – | – |

| SMILES | Potency | outcome | activity, negative = inhibition |
| --- | --- | --- | --- |
| CC(C)c1ccc(CNC(=O)c2noc(-c3ccc[nH]c3=O)n2)cc1 | inactive | – | – |
| Cc1cccc2nnc(N3CCN(C(=O)c4ccc(F)c(F)c4)CC3)n12 | inactive | – | – |
| CS(=O)(=O)N1CCCN(C(=O)CN2CCCCCC2)CCNC(=O)CC1c1ccccc1 (stereo not drawn) | inactive | – | – |
| Cc1cccc(N2CCN(C(=O)c3cc4n(n3)CC(c3ccc(Cl)cc3)OC4)CC2)c1 (stereo not drawn) | inactive | – | – |
| CCc1ccc(NC(=O)N2CCCC(Cn3cnc4cccnc43)C2)cc1 (stereo not drawn) | inactive | – | – |
| CC(NC(=O)c1coc(COc2ccc3c(c2)OCO3)n1)c1ccc2[nH]ccc2c1 (stereo not drawn) | inactive | – | – |
| Cc1cccc(CN2CCCN(Cc3ccncc3)C(c3ccccc3)CC(=O)NCC2)c1 (stereo not drawn) | 1260 nM (active) | – | – |
| C=CCNC(=O)N1CC[C@H]2CC(=O)N(c3ccccc3)CC[C@H]2C1 | inactive | – | – |
| Cc1ccc(C)c(N2CCN(C(=O)Cc3c(C(=O)O)c(C)cn3C)CC2)c1 | inactive | – | – |
| Cc1ccccc1C(=O)NCc1nnc2ccc(-c3ccccc3)nn12 | inactive | – | – |
| COc1ccc(CN2C(=O)CO[C@H]3CN(Cc4cccnc4)C[C@H]32)cc1 | inactive | – | – |
| CC(C)=CCC1(CO)CCCN(Cc2ccccc2OCCO)C1 (stereo not drawn) | 12600 nM (active) | – | – |
| COCC(=O)N(C1CCOCC1)C1CCN(S(=O)(=O)c2ccccc2C)CC1 | inactive | – | – |
| COc1ccc(C2Cn3nnc(-c4nc(-c5ccc(OC(C)C)cc5)no4)c3CO2)cc1 (stereo not drawn) | inactive | – | – |
| CCOc1ccccc1C(=O)Nc1ccc2c(c1)N(C)C(=O)c1ccccc1S2 | inactive | – | – |
| COc1cccc(NC(=O)Nc2ccc3c(c2)N(C)C(=O)c2ccccc2S3)c1 | 12600 nM (active) | – | – |
| Cc1ccc(CN2CCCN(Cc3ccncc3)C(c3ccccc3)CC(=O)NCC2)s1 (stereo not drawn) | 1000 nM (active) | – | – |
| CCOC(=O)c1ccc(NC(=O)C2CC(=O)N(c3ccc(C(C)C)cc3)C2)cc1 (stereo not drawn) | inactive | – | – |
| O=c1n(-c2ccncc2)nc2n1CCN([S+](=O)([O-])c1cccc(C(F)(F)F)c1)C2 | inactive | – | – |
| Cc1nn(-c2cccc(Br)c2)c(C)c1[C@@H]1C=C[C@@H](NC(=O)CC2(CC(=O)O)CCCC2)C1 | inactive | – | – |
| CCOc1ccc(NC(=O)N2c3ccccc3CC2c2noc(C3CCOCC3)n2)cc1 (stereo not drawn) | inactive | – | – |
| COc1ccc(O[C@H]2COCCN(S(=O)(=O)c3c(C)noc3C)C2)cc1 | inactive | – | – |
| O=C(NCCc1ccccn1)C1CCCN(c2nc(-c3ccccc3)nc3c2CCC3)C1 (stereo not drawn) | inactive | – | – |
